Source: the antibiotic and cytotoxicity screens of Wong et al. (2023)
The whole screen tested about 39,000 compounds, of which about 3,300 (8.5%) were called active. The list comes from a sample in which actives are over-represented; it also holds similar structures and randomly drawn compounds.

system: HepG2; assay: cytotoxicity call (relative viability < 0.9); conditions: 10 µM

**Q.** O=C1CC[C@@H](C(=O)O)N1 was tested. Which cytotoxicity call did it give?
**A.** inactive

**Q.** How did the cytotoxicity call turn out when OC[C@@H]1O[C@H](O)[C@H](O)[C@H](O[C@@H]2O[C@H](CO)[C@H](O)[C@H](O[C@@H]3O[C@H](CO)[C@@H](O)[C@H](O)[C@@H]3O)[C@H]2O)[C@H]1O was run?
**A.** inactive

**Q.** For C[C@H]1CN([C@@H](C)CO)C(=O)Cc2cc(NC(=O)Cc3ccccc3)ccc2O[C@@H]1CN(C)Cc1ccc(C(F)(F)F)cc1, which cytotoxicity call is on record?
**A.** inactive

**Q.** C[C@H](CO)N1C[C@H](C)[C@@H](CN(C)C(=O)Nc2ccc(C(F)(F)F)cc2)Oc2ccc(NC(=O)Cc3cn(C)c4ccccc34)cc2C1=O was tested. Which cytotoxicity call did it give?
**A.** inactive

**Q.** For N#CCSc1n[nH]c(=O)[nH]c1=O, which cytotoxicity call is on record?
**A.** inactive

**Q.** Which cytotoxicity call does the source give for C[N+](C)(C)CCCC[C@@H]1NC(=O)[C@H]2C[C@@H](C(=O)NCCCCCCN)[C@@H](c3ccc(O)cc3)N2C1=O here?
**A.** inactive

**Q.** With CC(C)N1C[C@@H](CNCc2ccc(Oc3ccccc3)cc2)Oc2c(NC(=O)c3ccncc3)cccc2C1=O as the compound, how does the cytotoxicity call read?
**A.** inactive

**Q.** C[C@@H]1CN([C@@H](C)CO)C(=O)c2cc(NC(=O)Nc3ccc(C(F)(F)F)cc3)ccc2O[C@@H]1CN(C)Cc1ccc(C(=O)Nc2ccccc2N)cc1 was tested. Which cytotoxicity call did it give?
**A.** active

**Q.** With COc1ccccc1C#Cc1ccc2c(c1)O[C@@H](CN(C)Cc1cccnc1)[C@@H](C)CN([C@@H](C)CO)S2(=O)=O as the compound, how does the cytotoxicity call read?
**A.** active

**Q.** CCNC(=O)c1cc2c(c(-c3cccc(-c4cccc(F)c4)c3)n1)[C@H](CCO)N([S@@](=O)C(C)(C)C)C2 was tested. Which cytotoxicity call did it give?
**A.** active

**Q.** For C[C@@H]1CCCCO[C@@H](CN(C)S(=O)(=O)c2ccc(F)cc2)[C@H](C)CN([C@@H](C)CO)C(=O)c2cc(NC(=O)NC3CCCCC3)ccc2O1, which cytotoxicity call is on record?
**A.** inactive

**Q.** Cc1cc2cc3c(C)cc(=O)oc3c(C)c2o1 was tested. Which cytotoxicity call did it give?
**A.** inactive

**Q.** With COc1ccc(S(=O)(=O)N(C)C[C@@H]2Oc3ncc(-c4cccc(OC)c4)cc3C(=O)N([C@H](C)CO)C[C@@H]2C)cc1 as the compound, how does the cytotoxicity call read?
**A.** inactive

**Q.** Which cytotoxicity call does the source give for Cc1noc(C)c1NC(=O)Nc1ccc2c(c1)C(=O)N([C@H](C)CO)C[C@H](C)[C@H](CN(C)S(=O)(=O)c1ccc(F)cc1)OCCCC[C@H](C)O2 here?
**A.** inactive

**Q.** With COC1=C(OC)C(=O)C(C/C=C(\C)CC/C=C(\C)CC/C=C(\C)CC/C=C(\C)CC/C=C(\C)CC/C=C(\C)CC/C=C(\C)CC/C=C(\C)CC/C=C(\C)CCC=C(C)C)=C(C)C1=O as the compound, how does the cytotoxicity call read?
**A.** inactive

**Q.** How did the cytotoxicity call turn out when COCC(=O)N1CC[C@@H]2N(S(C)(=O)=O)CC[C@@]2(C(=O)N2CCOCC2)CC1 was run?
**A.** inactive

**Q.** How did the cytotoxicity call turn out when Cn1c(=O)c2c(nc(NCCN)n2C)n(C)c1=O was run?
**A.** inactive

**Q.** With C[C@H]1CN([C@@H](C)CO)C(=O)Cc2cc(NC(=O)CCC(F)(F)F)ccc2O[C@@H]1CN(C)Cc1ccc(-c2ccccc2)cc1 as the compound, how does the cytotoxicity call read?
**A.** active

**Q.** With C[C@H](CO)N1C[C@H](C)[C@H](CN(C)Cc2ccc(-c3ccccc3)cc2)Oc2ccc(NC(=O)Nc3ccccc3)cc2CC1=O as the compound, how does the cytotoxicity call read?
**A.** active

**Q.** Which cytotoxicity call does the source give for C[C@@H]1CN([C@@H](C)CO)C(=O)c2cc(NS(=O)(=O)c3ccc(Cl)cc3)ccc2O[C@@H](C)CCCCO[C@H]1CN(C)CC1CCCCC1 here?
**A.** inactive

**Q.** With C[C@H]1CN([C@@H](C)CO)C(=O)Cc2cc(NC(=O)CCC(F)(F)F)ccc2O[C@H]1CN(C)Cc1ccc(-c2ccccc2)cc1 as the compound, how does the cytotoxicity call read?
**A.** active

**Q.** Which cytotoxicity call does the source give for Cc1ccc(S(=O)(=O)N(C)C[C@@H]2Oc3c(NC(=O)Nc4ccc(C(F)(F)F)cc4)cccc3C(=O)N([C@@H](C)CO)C[C@H]2C)cc1 here?
**A.** inactive

**Q.** O=C(C[C@@H]1CC[C@@H]2[C@H](COC[C@H](O)CN2C(=O)Nc2cccc(Cl)c2)O1)NCCCN1CCOCC1 was tested. Which cytotoxicity call did it give?
**A.** inactive

**Q.** Cc1ccc(S[C@]2(C(=O)NC(C)C)CC(=O)N(Cc3ccccc3Cl)[C@@H]2c2ccc(CO)cc2)cc1 was tested. Which cytotoxicity call did it give?
**A.** inactive

**Q.** With CC(C)CNC(=O)C(=O)NC(C)C as the compound, how does the cytotoxicity call read?
**A.** inactive

**Q.** For C[C@H]1CN([C@@H](C)CO)C(=O)c2cccc(NC(=O)NC3CCCCC3)c2O[C@H]1CN(C)C(=O)Nc1ccc(C(F)(F)F)cc1, which cytotoxicity call is on record?
**A.** active

**Q.** With Cc1noc(C)c1NC(=O)N(C)C[C@@H]1Oc2ccc(NC(=O)Nc3cccc4ccccc34)cc2C(=O)N([C@H](C)CO)C[C@@H]1C as the compound, how does the cytotoxicity call read?
**A.** inactive

**Q.** C[C@@H]1CCCCO[C@@H](CN(C)Cc2ccc(C(F)(F)F)cc2)[C@H](C)CN([C@@H](C)CO)C(=O)c2cc(NC(=O)c3ccccc3)ccc2O1 was tested. Which cytotoxicity call did it give?
**A.** inactive

**Q.** C[C@@H]1CN([C@@H](C)CO)C(=O)c2cccc(NC(=O)Nc3cccc4ccccc34)c2O[C@@H]1CN(C)S(=O)(=O)c1ccc(Cl)cc1 was tested. Which cytotoxicity call did it give?
**A.** inactive

**Q.** With C[C@@H]1CN([C@H](C)CO)C(=O)c2c(c3ccccc3n2C)-c2ccccc2CO[C@H]1CN(C)C(=O)CCC(F)(F)F as the compound, how does the cytotoxicity call read?
**A.** inactive

**Q.** For CN1CCN(C(=O)C[C@@H]2C=C[C@@H](NC(=O)Nc3ccccc3F)[C@H](CO)O2)CC1, which cytotoxicity call is on record?
**A.** inactive

**Q.** Which cytotoxicity call does the source give for C/C(=N\N)c1c(C)cc(C)[nH]c1=O here?
**A.** inactive

**Q.** C[C@@H]1CN([C@@H](C)CO)C(=O)c2cc(NC(=O)C3CCCCC3)ccc2O[C@H]1CN(C)C(=O)Nc1cccc2ccccc12 was tested. Which cytotoxicity call did it give?
**A.** inactive

**Q.** O=C(C[C@H]1C[C@H]2c3cc(NC(=O)Nc4ccc(C(F)(F)F)cc4)ccc3O[C@H]2[C@@H](CO)O1)NCc1cc(F)ccc1F was tested. Which cytotoxicity call did it give?
**A.** inactive

**Q.** Which cytotoxicity call does the source give for O=C(O)[C@H]1CCS(=O)(=O)C1 here?
**A.** inactive

**Q.** How did the cytotoxicity call turn out when C=CC(=O)Nc1cccc(C)c1Nc1ncc2cc(-c3c(Cl)c(OC)cc(OC)c3Cl)ccc2n1 was run?
**A.** active

**Q.** COCC#Cc1cnc2c(c1)C(=O)N([C@H](C)CO)C[C@@H](C)[C@@H](CN(C)C(=O)CN1CCOCC1)O2 was tested. Which cytotoxicity call did it give?
**A.** inactive

**Q.** How did the cytotoxicity call turn out when C[C@H](CO)N1C[C@H](C)[C@@H](CN(C)Cc2ccc(Oc3ccccc3)cc2)Oc2ccc(NC(=O)Cc3ccccc3)cc2C1=O was run?
**A.** inactive

**Q.** Which cytotoxicity call does the source give for Cc1noc(C)c1S(=O)(=O)N(C)C[C@@H]1OCCCC[C@@H](C)Oc2ccc(NC(=O)Nc3ccccc3)cc2C(=O)N([C@H](C)CO)C[C@@H]1C here?
**A.** inactive

**Q.** For CCCNC(=O)N[C@@H]1CC[C@H](CC(=O)N2CCN(C)CC2)O[C@H]1CO, which cytotoxicity call is on record?
**A.** inactive

**Q.** C[C@@H]1CN([C@H](C)CO)C(=O)Cc2cc(NC(=O)c3ccncc3)ccc2O[C@@H]1CN(C)Cc1ccc2c(c1)OCO2 was tested. Which cytotoxicity call did it give?
**A.** inactive

**Q.** Which cytotoxicity call does the source give for Cc1cc(O)c(-c2ccc([C@@H](C)CN)cc2)c2c1[nH]c(=O)c1sccc12 here?
**A.** active

**Q.** For CC(C)NC(=O)N(C)C[C@H]1Oc2ccc(NC(=O)CCN3CCOCC3)cc2C(=O)N([C@H](C)CO)C[C@@H]1C, which cytotoxicity call is on record?
**A.** inactive

**Q.** Cc1noc(C)c1NC(=O)Nc1cccc2c1O[C@H](CN(C)Cc1ccc(C(F)(F)F)cc1)[C@@H](C)CN([C@H](C)CO)C2=O was tested. Which cytotoxicity call did it give?
**A.** inactive

**Q.** For Cc1ccccc1[C@@H](c1ncccc1C)N(C)C(=O)C1CCN(CCOc2ccc(Cl)cc2Cl)CC1, which cytotoxicity call is on record?
**A.** inactive

**Q.** With C[C@H](CO)N1C[C@H](C)[C@H](CN(C)C(=O)Cc2ccccc2)OCCCC[C@H](C)Oc2ccc(NS(=O)(=O)c3cccs3)cc2C1=O as the compound, how does the cytotoxicity call read?
**A.** inactive

**Q.** C[C@@H]1CN([C@@H](C)CO)C(=O)c2cc(NC(=O)c3ccccc3)ccc2O[C@@H](C)CCCCO[C@H]1CN(C)S(=O)(=O)c1ccc(Cl)cc1 was tested. Which cytotoxicity call did it give?
**A.** active

**Q.** For C[C@H]1CCCCO[C@@H](CN(C)C(=O)C2CCCCC2)[C@@H](C)CN([C@@H](C)CO)C(=O)c2cc(NC(=O)Nc3ccccc3)ccc2O1, which cytotoxicity call is on record?
**A.** inactive

**Q.** For C[C@H](CO)N1C[C@H](C)[C@H](CN(C)C(=O)Nc2cccc3ccccc23)Oc2ccc(NS(=O)(=O)c3ccccc3)cc2C1=O, which cytotoxicity call is on record?
**A.** inactive

**Q.** With C[C@H](CO)N1C[C@H](C)[C@H](CN(C)C(=O)C2CCC2)Oc2cc(C#Cc3ccncc3)ccc2S1(=O)=O as the compound, how does the cytotoxicity call read?
**A.** active

**Q.** How did the cytotoxicity call turn out when C[C@@H]1CCCCO[C@H](CN(C)C(=O)Nc2ccc3c(c2)OCO3)[C@H](C)CN([C@@H](C)CO)C(=O)c2cc(NS(=O)(=O)c3cccs3)ccc2O1 was run?
**A.** inactive

**Q.** CO[C@@H]1CN(C)C(=O)c2cc(NC(=O)NC3CCCCC3)ccc2OC[C@H](C)N(CCc2ccccc2)C[C@H]1C was tested. Which cytotoxicity call did it give?
**A.** active

**Q.** How did the cytotoxicity call turn out when C[C@@H]1CCCCO[C@@H](CN(C)C(=O)Nc2ccccc2)[C@@H](C)CN([C@H](C)CO)C(=O)c2cc(NS(=O)(=O)c3cccs3)ccc2O1 was run?
**A.** inactive

**Q.** With C=CC1=C(C(=O)O)N2C(=O)C(NC(=O)C(=NOCC(=O)O)c3csc(N)n3)C2SC1 (configuration not stated) as the compound, how does the cytotoxicity call read?
**A.** active

**Q.** How did the cytotoxicity call turn out when C[C@H](CO)N1C[C@H](C)[C@@H](CN(C)S(=O)(=O)c2cn(C)cn2)Oc2ccc(NC(=O)c3ccncc3)cc2C1=O was run?
**A.** inactive

**Q.** Which cytotoxicity call does the source give for C[C@@H]1CN([C@@H](C)CO)C(=O)c2cccc(NS(=O)(=O)c3ccccc3)c2O[C@@H]1CN(C)Cc1ccc(Oc2ccccc2)cc1 here?
**A.** inactive

**Q.** With C[C@H](CO)N1C[C@H](C)[C@@H](CN(C)C(=O)NC2CCCCC2)Oc2ccc(NC(=O)Nc3cccc4ccccc34)cc2C1=O as the compound, how does the cytotoxicity call read?
**A.** inactive

**Q.** O=C(C[C@H]1C[C@H]2c3cc(NC(=O)Nc4ccc(C(F)(F)F)cc4)ccc3O[C@H]2[C@H](CO)O1)NCCc1ccccc1 was tested. Which cytotoxicity call did it give?
**A.** inactive

**Q.** For CCS(=O)(=O)Nc1ccc2c(c1)C(=O)N(C)[C@@H]1CC[C@H](CC(=O)N[C@@H]3CCN(Cc4ccccc4)C3)O[C@H]1CO2, which cytotoxicity call is on record?
**A.** inactive

**Q.** How did the cytotoxicity call turn out when C[C@@H]1CN([C@@H](C)CO)C(=O)c2cccc(NS(=O)(=O)c3cn(C)cn3)c2O[C@@H]1CN(C)C(=O)Nc1ccc2c(c1)OCO2 was run?
**A.** inactive

**Q.** Which cytotoxicity call does the source give for C[C@@H]1CCCCO[C@@H](CN(C)C(=O)c2ccccc2)[C@@H](C)CN([C@H](C)CO)C(=O)c2cc(NC(=O)Nc3cccc4ccccc34)ccc2O1 here?
**A.** inactive

**Q.** COc1ccc(CN(C)C[C@@H]2OCCCC[C@@H](C)Oc3ccc(NC(=O)Nc4ccc5c(c4)OCO5)cc3C(=O)N([C@H](C)CO)C[C@@H]2C)cc1 was tested. Which cytotoxicity call did it give?
**A.** inactive

**Q.** Which cytotoxicity call does the source give for C[C@@H]1CCCCO[C@H](CN(C)Cc2ccc(C(F)(F)F)cc2)[C@@H](C)CN([C@H](C)CO)C(=O)c2cc(NC(=O)Nc3ccccc3)ccc2O1 here?
**A.** inactive

**Q.** With C[C@H](CO)N1C[C@H](C)[C@H](CN(C)Cc2ccc(Oc3ccccc3)cc2)Oc2ccc(NC(=O)C3CC3)cc2CC1=O as the compound, how does the cytotoxicity call read?
**A.** inactive

**Q.** CN(C)CCCC[C@@H]1NC(=O)[C@H]2C[C@@H](C(=O)NCCCCCNC(=O)CS)[C@@H](c3ccc(O)cc3)N2C1=O was tested. Which cytotoxicity call did it give?
**A.** inactive

**Q.** With C[C@@H]1CN([C@H](C)CO)C(=O)c2cccc(NS(=O)(=O)c3ccc(Cl)cc3)c2O[C@@H]1CN(C)Cc1ccc(C(F)(F)F)cc1 as the compound, how does the cytotoxicity call read?
**A.** inactive

**Q.** For COCC#Cc1cnc2c(c1)C(=O)N([C@H](C)CO)C[C@H](C)[C@H](CN(C)C(=O)c1cnccn1)O2, which cytotoxicity call is on record?
**A.** active

**Q.** With COc1ccc(NC(=O)Nc2ccc3c(c2)C(=O)N([C@@H](C)CO)C[C@@H](C)[C@@H](CN(C)S(=O)(=O)c2ccc(Cl)cc2)OCCCC[C@@H](C)O3)cc1 as the compound, how does the cytotoxicity call read?
**A.** inactive

**Q.** With C[C@H]1CN([C@@H](C)CO)C(=O)c2cccc(NC(=O)c3cnccn3)c2O[C@@H]1CN(C)S(=O)(=O)c1ccc(Cl)cc1 as the compound, how does the cytotoxicity call read?
**A.** inactive

**Q.** O=C(CN1CCOCC1)NCC[C@H]1CC[C@H](NS(=O)(=O)c2ccc(Cl)cc2)[C@H](CO)O1 was tested. Which cytotoxicity call did it give?
**A.** inactive

**Q.** How did the cytotoxicity call turn out when C[C@@H]1CCCCO[C@@H](CN(C)Cc2ccc3c(c2)OCO3)[C@H](C)CN([C@H](C)CO)C(=O)c2cc(NC(=O)Nc3cccc4ccccc34)ccc2O1 was run?
**A.** active

**Q.** For c1n[nH]cc1-c1cn[nH]c1, which cytotoxicity call is on record?
**A.** inactive

**Q.** Cc1ccc(S(=O)(=O)Nc2ccc3c(c2)CC(=O)N([C@@H](C)CO)C[C@H](C)[C@@H](CN(C)Cc2ccc(C(F)(F)F)cc2)O3)cc1 was tested. Which cytotoxicity call did it give?
**A.** active
